Source: PubChem BioAssay (The Scripps Research Institute Molecular Screening Center)
A selection: hits, their analogues and other compounds. The true share with any hit is near 2.3%.
CHO-K1 Ca antag: counter-screen for M1 antagonists: effect in parental CHO-K1 cells; inhibition, % at 3 µM; ATP-induced calcium, Fluo-8 fluorescence; 0.6% of 360,000 active;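 active means inhibition above a per-plate cutoff, the plate's mean sample inhibition plus 3 SD, cut at about 24% in these data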
CHRM1 PAM: human M1 muscarinic receptor positive allosteric modulators, primary screen, CHO-K1 cells, Fluo-8 calcium fluorescence, 1536-well | 0.088% of 360,000 active | CHO-K1 hM1, ACh EC20; 0% = ACh EC20, 100% = maximal ACh | activation, % at 3 µM | Muscarinic acetylcholine receptor M1 (Homo sapiens), P11229 | AID 588819, 2011; in the data active means activation above about 19%, passing the limit was not always enough
Target sequence (P11229 whole entry, looked up): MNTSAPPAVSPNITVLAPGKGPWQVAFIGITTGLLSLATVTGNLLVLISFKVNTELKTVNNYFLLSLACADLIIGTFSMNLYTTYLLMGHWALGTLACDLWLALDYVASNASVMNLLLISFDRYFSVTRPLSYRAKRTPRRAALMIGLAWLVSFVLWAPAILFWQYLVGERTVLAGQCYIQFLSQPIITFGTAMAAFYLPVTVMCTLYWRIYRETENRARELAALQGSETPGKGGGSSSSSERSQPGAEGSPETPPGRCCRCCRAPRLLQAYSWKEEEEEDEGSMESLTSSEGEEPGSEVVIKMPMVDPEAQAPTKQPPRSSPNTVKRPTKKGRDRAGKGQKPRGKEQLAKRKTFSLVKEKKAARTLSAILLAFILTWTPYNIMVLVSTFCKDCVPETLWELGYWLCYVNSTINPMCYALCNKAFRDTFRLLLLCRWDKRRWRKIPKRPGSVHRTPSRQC
M1 PAM parental: nonselective calcium activators in parental CHO-K1 cells, primary screen, counter-screen for M1 PAM project, cell-based, Fluo-8 calcium fluorescence, full deck, 1536-well | ATP EC20; 0% at ATP EC20, 100% at ATP max | activation, % at 3 µM | 0.02% of 360,000 active | AID 602247, 2012;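 active means activation above the run cutoff, the mean activation of all test compounds plus 3 SD, cut at about 40% in these data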;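 further: peak over basal fluorescence ratio in a 140 s read after ATP addition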
M1 ag: human M1 muscarinic receptor agonists, primary screen, Fluo-8 calcium fluorescence, CHO-K1 cells, HTS. CHO-K1 hM1, agonist mode; 0% DMSO, 100% acetylcholine EC100. activation, % at 3 µM. Muscarinic acetylcholine receptor M1 (Homo sapiens), P11229. 0.33% of 360,000 active;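 active means activation above the run's mean compound activation plus 3 SD, cut at about 16% in these data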;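 further: peak over basal fluorescence ratio within a 140 s kinetic read after compound addition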
M1 antag: human M1 muscarinic receptor antagonists, primary screen, CHO-K1 cells, Fluo-8 calcium fluorescence, 1536-well; 1.3% of 360,000 active; Muscarinic acetylcholine receptor M1 (Homo sapiens), P11229; inhibition, % at 3 µM; CHO-K1 hM1, ACh EC80 antagonist;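 active means percent inhibition above its own plate's cutoff, namely the mean of that plate's compound wells plus 3 SD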;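 further: peak over basal fluorescence ratio during 140 s after agonist addition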
M1 ag parental: counter-screen for M1 agonists: effect in parental CHO-K1 cells; Fluo-8 calcium fluorescence; scaled to maximal ATP response, vehicle zero; activation, % at 3 µM; 0.48% of 360,000 active; in the data active means activation above about 15%;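 further: untransfected CHO-K1 host cells lacking M1 receptor as counterscreen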
Each line names hits and unclear results; the compound was inactive in the other large screens.

CCOC(=O)C1=C(CN2CC(C)CC(C)C2)NC(=O)NC1c1ccc2c(c1)OCO2 (stereo not drawn)	none
C[C@H]1CN([C@@H](C)CO)C(=O)CCCn2nncc2CO[C@@H]1CN(C)S(=O)(=O)c1cccc(F)c1	none
C=CCNC(=S)Nc1cccc2ccccc12	none
Cc1c(C(C)C)c(=O)n(-c2ccc(S(=O)(=O)NCc3ccccc3)cc2)n1C	CHO-K1 Ca antag 25, M1 antag 34
CCOC(=O)C1CCCN(C2CC(=O)N(c3ccc(N4C(=O)CC(N5CCCC(C(=O)OCC)C5)C4=O)cc3)C2=O)C1 (stereo not drawn)	M1 ag 39
COc1ccc(S(=O)(=O)N(C)C[C@H]2OCCCC[C@H](C)Oc3ccc(NC(=O)Nc4ccc(F)cc4)cc3C(=O)N([C@H](C)CO)C[C@H]2C)cc1	none
CCOC(=O)Cc1csc(NC(=O)c2cc(-c3ccncc3)nc3ccccc23)n1	M1 antag 36
CCN(CC)S(=O)(=O)c1ccc(N2CCOCC2)c(NC(=O)c2[nH]c(C)c(C(C)=O)c2C)c1	none
CCOC(=O)Cn1c(=O)oc2cc(S(=O)(=O)NCCc3ccc(C)cc3)ccc21	none
O=C(Nc1ccc2c(c1)OCO2)Nc1ccc2c(c1)OCO2	none
Cc1ccc(N(C(=O)c2csnn2)C(C(=O)NC2CCCCC2)c2cccnc2)cc1 (stereo not drawn)	none
Cc1ccc2[nH]c3c(=O)n(CC(=O)Nc4ccccc4N4CCN(C)CC4)ncc3c2c1	none
COc1ccc([C@@H]2C[C@H]3[C@@H](CN2S(=O)(=O)c2ccccc2)C(=O)C[C@@H](c2ccc(C)cc2)N3S(=O)(=O)c2ccc(C)cc2)cc1	none
CC(O)[C@H]1CNCCN1CC1(c2ccccc2)CC1 (stereo partly drawn)	none
CCOC(=O)[C@]12CCCC=C1N(Cc1cccc3ccccc13)C(=O)[C@H](CC(=O)N1CCN(C(=O)C3CC3)CC1)C2	none (no result: CHRM1 PAM, M1 ag, M1 antag)
Cc1ccccc1NC(=O)Cn1nc(-c2ccccc2)nc1-c1ccccc1	CHO-K1 Ca antag 24
O=C(c1ccc2c(c1)OCO2)C1CCCN(Cc2ccc3nsnc3c2)C1 (stereo not drawn)	M1 antag 78
CC(C)c1ccc(C(=O)NNC(=O)c2ccncc2)cc1	none
CCN(CC)CC#CC(OC)(c1ccccc1)c1ccccc1	M1 antag 100
COCC1CCN(C(=O)c2cc(COc3cccc4cnccc34)on2)CC1	none
CN(C)CCNC(=O)/C=N/O	M1 ag 26.3
C[C@H](NC(=O)c1nc[nH]c1C(=O)NCCCCCNC(=O)OC(C)(C)C)C(=O)OCc1ccccc1	M1 antag 45
CCCCCNCC(=O)Nc1cccc(C(=O)Nc2cccc(C(F)(F)F)c2)c1	M1 ag parental 24.4
CCN(C(=O)c1ccc(NC(=O)Cc2ccccc2)cc1)c1ccccc1	M1 ag parental 16
COc1ccc2c(c1OC)C(=O)OC2	none
Cc1ccc(NC(=O)C2CC(=O)Nc3nncn32)cc1 (stereo not drawn)	none
CCCCCCNC1=NCCS1	none
CCC(C)N1CCN(C(=O)C2CCN(S(=O)(=O)c3c(C)noc3/C=C/c3ccco3)CC2)CC1 (stereo not drawn)	M1 antag 80
CC(C1=C(CCN(C)C)Cc2ccccc21)c1ccccn1 (stereo not drawn)	M1 antag 77
COC1CCN(C(=O)c2ccc(OC3CCN(CCc4ccccc4)CC3)cc2)CC1	none
Cc1ccc(S(=O)(=O)NCCC(=O)Nc2cc(F)ccc2C)cc1C	M1 antag 21
O=[N+]([O-])c1ccc(NC(=S)NCCc2ccc(Cl)cc2)cc1	M1 antag 35
COc1ccc(OCC(=O)Nc2ccc3c(c2)nc(CCN2CCN(c4ccccn4)CC2)n3C)cc1	M1 antag 64
O=c1[nH]c(Cc2ccccn2)nc2scc(-c3ccc(Cl)cc3)c12	M1 ag 26
COc1cccc(OCCSc2nc(N)cc(N)n2)c1	CHO-K1 Ca antag 27
CCN1CCN(c2ccc(NC(=O)c3ccco3)cc2Cl)CC1	none
CCCCNC(=O)COC(=O)c1c2c(nc3ccccc13)CCC2	none
CCOC(=O)C1=CCN(S(=O)(=O)c2ccccc2Br)C1c1ccccc1 (stereo not drawn)	none
CCOc1cccc2cc(C(=O)NCc3cccnc3)c(=O)oc12	none
CN(C)c1ccc(NC(=O)c2sc(SCC(=O)Nc3nccs3)nc2N)cc1	M1 antag 24
Cc1ccc(Cl)cc1NC(=O)COC(=O)CSc1ccccc1	none
O=C(c1cc(C2CC2)nn1-c1ccccc1)N1CCN(S(=O)(=O)c2ccc(F)cc2)CC1	none
CC1CCN(CCOc2ccc(OCc3ccccc3)cc2)CC1	M1 antag 61.4
CCCNC(=O)c1ccc(N2CCC3(CC2)CC(c2ccccc2)=NO3)c(NC(=O)c2ccccc2)c1	M1 antag 32
O=C(NCc1ccc2c(c1)OCO2)c1ccc2c(c1)N(Cc1c(F)cccc1Cl)C(=O)CS2	M1 antag 40
CCOC(=O)C1CCCN(C(=O)CCCn2nc(C)n3c(cc4sccc43)c2=O)C1 (stereo not drawn)	M1 ag 34
O=C(Nc1cccc(O)c1)c1c(O)c2ccccc2[nH]c1=O	none
Cc1ccc(S(=O)(=O)N2CCC(=O)c3ccccc32)cc1	none
CN1CCCCC1(C)C(=O)NCc1ccc(F)cc1 (stereo not drawn)	CHO-K1 Ca antag 25
Cc1cccc(-n2nnnc2SCn2nnc3ccccc3c2=O)c1	CHO-K1 Ca antag 27
CC(C)NC(=O)c1ccc2c(=O)n(C3CCCC3)c(=S)[nH]c2c1	none
CN(CC(=O)Nc1ccc(Cl)c(Cl)c1)CC(=O)N1CCCCCC1	M1 antag 71
C=C(C)CSc1nc2sc3c(c2c(=O)n1-c1ccccc1)CCN(C)C3	M1 antag 36
Cc1ccc(C)c(NC(=O)Nc2ccc3c(c2)OCO3)c1	CHO-K1 Ca antag 29
O=C(CN1CCOCC1)Nc1ccccc1Sc1ccc(Cl)cc1	M1 antag 22
O=C(Nc1ccccc1Cl)c1ccc(=O)[nH]n1	none
